# Laboratory results published in PubChem BioAssay AID1835 (Johns Hopkins Ion Channel Center, 2009).
# Out of some 2,400 compounds screened, about 750 (31%) were called active. This is one part of the list. Values without a mark were called inactive.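 How the source made its calls: active means median signal gain over dofetilide-blocked control wells reaching their mean plus 3 SD, so readout 1 at least 0; inactive means the rest.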
# Target: Voltage-gated inwardly rectifying potassium channel KCNH2 (Homo sapiens) (UniProt Q12809)
# Experiment: hERG protection against dofetilide inhibition, confirmation, cell-based, thallium flux, duplicate retest, dofetilide IC70 (AID 1835)
# Details: hERG cell line, FluxOR thallium flux, dofetilide-blocked; at 10 µM; active compounds read high
# Chain of Voltage-gated inwardly rectifying potassium channel KCNH2 (Homo sapiens) (Q12809 whole entry, looked up): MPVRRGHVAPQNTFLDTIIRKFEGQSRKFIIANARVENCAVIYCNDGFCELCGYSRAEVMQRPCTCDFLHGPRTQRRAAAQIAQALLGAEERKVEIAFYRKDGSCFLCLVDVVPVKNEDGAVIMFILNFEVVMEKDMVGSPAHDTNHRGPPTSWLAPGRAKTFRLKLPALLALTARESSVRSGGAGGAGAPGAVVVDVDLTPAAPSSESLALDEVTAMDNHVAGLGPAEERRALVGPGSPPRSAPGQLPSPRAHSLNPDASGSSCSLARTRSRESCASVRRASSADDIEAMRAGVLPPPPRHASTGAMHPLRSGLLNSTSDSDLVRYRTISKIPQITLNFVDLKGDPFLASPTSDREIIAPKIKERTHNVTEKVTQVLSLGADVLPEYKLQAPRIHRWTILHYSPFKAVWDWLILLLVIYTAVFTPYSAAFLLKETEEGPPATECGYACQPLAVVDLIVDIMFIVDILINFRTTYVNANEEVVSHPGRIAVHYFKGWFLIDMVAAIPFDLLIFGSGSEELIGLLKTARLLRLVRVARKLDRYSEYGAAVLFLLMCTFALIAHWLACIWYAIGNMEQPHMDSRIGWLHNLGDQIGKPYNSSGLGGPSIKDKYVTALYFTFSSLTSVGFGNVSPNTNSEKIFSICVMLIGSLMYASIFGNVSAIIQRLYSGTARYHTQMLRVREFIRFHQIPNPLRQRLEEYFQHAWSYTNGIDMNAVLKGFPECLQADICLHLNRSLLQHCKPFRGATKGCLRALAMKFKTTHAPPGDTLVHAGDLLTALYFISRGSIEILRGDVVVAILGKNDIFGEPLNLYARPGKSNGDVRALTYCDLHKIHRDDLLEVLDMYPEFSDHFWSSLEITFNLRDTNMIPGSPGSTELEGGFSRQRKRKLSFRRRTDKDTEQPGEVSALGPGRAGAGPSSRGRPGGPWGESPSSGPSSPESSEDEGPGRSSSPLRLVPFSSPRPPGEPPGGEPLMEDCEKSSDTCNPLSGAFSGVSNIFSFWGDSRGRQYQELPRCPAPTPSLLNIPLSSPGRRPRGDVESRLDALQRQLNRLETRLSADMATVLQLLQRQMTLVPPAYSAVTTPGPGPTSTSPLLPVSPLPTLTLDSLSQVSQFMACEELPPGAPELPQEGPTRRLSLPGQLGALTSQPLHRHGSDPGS
row,Structure (SMILES),"activity increase over dofetilide control, less the hit threshold"
1,Cc1cccc(C(=O)NNC(=S)NC(=O)c2ccccc2)c1,-20%
2,CCCCC(CC)CNC(=O)Cn1c(=S)[nH]c2ncccc2c1=O (configuration not stated),-12%
3,COC(=O)CC1C(=O)NCCN1C(=S)NC(=O)c1sc2ccccc2c1Cl (configuration not stated),-1%
4,O=C(O)Cc1ccc(NC(=O)C2CC=CCC2C(=O)O)cc1 (configuration not stated),-14%
5,COC(=O)c1sccc1NC(=O)CSc1ccccc1NS(=O)(=O)c1cc(Cl)ccc1Cl,-3%
6,CC(C)(C)c1ccc(C(=O)NC(=S)N2CCCC2)cc1,-6%
7,O=c1c2ccccc2nc(-c2ccc(Cl)c(Cl)c2)n1O,36% (active)
8,CCOc1cc(N2CCOCC2)c(OCC)cc1NC(=O)CCC1CCCC1,-11%
9,COC(=O)c1c(NC(=O)CN2CCOCC2)sc2c1CCC(C)C2 (configuration not stated),-13%
10,O=C(Nc1ccc(N2CCN(C(=O)c3ccc(Cl)cc3)CC2)cc1)c1ccc([N+](=O)[O-])o1,-11%
11,O=c1c2ccccc2[nH]c(=S)n1C1CCCCC1,2% (active)
12,Cc1nc(NC(=S)NC(=O)COc2ccc(Cl)cc2)ccc1Br,0%
13,Nc1nnc(SCC(=O)OCc2ccc(F)cc2)s1,-27%
14,COc1ccc(-c2csc(NC(=S)NC(=O)c3ccc4ccccc4c3)n2)cc1OC,-9%
15,C=CCn1c(=S)[nH]c2cc(-c3ccccc3)sc2c1=O,6% (active)
16,COc1ccc2[nH]c3c(=O)n(CCN4CCOCC4)cnc3c2c1,-14%
17,Cc1[nH]n(-c2ccc(Cl)cc2)c(=O)c1/C=N/c1nnc(-c2ccccc2)s1,106% (active)
18,CCCCCC(=O)NNC(=S)NC(=O)c1ccc([N+](=O)[O-])cc1,-24%
19,C=CCn1c(=S)[nH]c2sc3c(c2c1=O)CCC3,27% (active)
20,CC(C)c1ccc(/C=N/n2c(COc3ccccc3)n[nH]c2=S)cc1,3% (active)
21,COCCCN1C(=O)C(=O)/C(=C(/O)c2ccc(S(=O)(=O)N3CCOCC3)cc2)C1c1ccc(F)cc1 (configuration not stated),-5%
22,O=C(Nc1nnc(C2=COCCO2)o1)c1ccc(Br)cc1,-42%

row,Structure (SMILES),"activity increase over dofetilide control, less the hit threshold"
1,CN1N=C(C(=O)N2CCc3c([nH]c4ccccc34)C2c2c(F)cccc2Cl)CCC1=O (configuration not stated),-13%
2,O=C(N/N=C/c1ccc(Sc2ccccn2)o1)c1cc2ccccc2cc1O,7% (active)
3,Cn1cc(/C=C2\SC(=O)NC2=S)c2ccccc21,-24%
4,CC(C)Oc1ccc(CNC(=O)C2CCN(C(=O)N3CCOc4ccccc43)CC2)cc1,-31%
5,C=CCn1c(=S)[nH]c2scc(-c3cccs3)c2c1=O,90% (active)
6,CN(C)C(=O)c1ccc(NC(=O)c2cncc(Br)c2)cc1,-12%
7,CN1CCN(c2ccc(NC(=O)c3ccc(Br)o3)cc2)CC1,-2%
8,CCSc1nc2c(sc3ccccc32)c(=O)n1C(C)C,25% (active)
9,CC(=O)/C=C1/C(=O)Nc2ccccc21,-39%
10,COc1cc(/C=N/NC(=O)NC2CCCCC2)ccc1O,-20%
11,CCOc1ccccc1NC(=O)C(=O)CC(=O)c1cccc(OC)c1,7% (active)
12,Cc1[nH]cnc1CSCCN,-2%
13,CCOC(=O)/C=C/c1ccc2c(c1)S(=O)(=O)N(c1cccc(OC)c1)[C@H]2CC(=O)OCC,-20%
14,Cc1sc2ncnc(SCC(=O)NC(=O)c3cccn3C)c2c1C,2% (active)
15,CN(C)C(=O)c1cc(C(=O)c2ccc(Cl)cc2Cl)c[nH]1,-4%
16,O=C(CC1NC(=O)NC1=O)Nc1ccccc1 (configuration not stated),-19%
17,O=C(NC1CCCC1)c1ccc(Br)o1,-5%
18,CN(CC(=O)Nc1ccc(Cl)cc1)C(=O)c1cccc(S(=O)(=O)NCc2ccccc2)c1,-18%
19,Cc1ccccc1OCC(=O)N=Nc1c(O)n(C)c2ccccc12,-5%
20,O=C(N/N=C/c1ccccn1)c1cc(-c2ccc(Br)cc2)nc2ccccc12,-46%
21,O=C(NC(=S)Nc1cccc(Cl)c1)c1cncc(Br)c1,-10%
22,COc1ccc(-c2cc(C(=O)N3CCCC3)no2)cc1,-4%

row,Structure (SMILES),"activity increase over dofetilide control, less the hit threshold"
1,CCCN1C(=O)/C(=C/c2ccc(C)s2)NC1=S,71% (active)
2,CC(C)(C)c1ccc(/C=N/NC(=S)Nc2cccnc2)cc1,-11%
3,Cc1cc(=S)[nH]c2c(C)cccc12,5% (active)
4,Cc1cccc(NC(=S)NC(=O)c2ccc(Br)o2)c1,33% (active)
5,O=c1[nH]c(N2CCN(c3ccccc3)CC2)nc2c1CCCC2,2% (active)
6,C/C=C(\C)CN1CCN(c2cccc(C)c2C)CC1,-24%
7,O=C(NC(=S)Nc1nc(-c2ccc(Br)cc2)cs1)c1ccco1,10% (active)
8,CCCCN(CCCC)C(=S)NC(=O)c1ccccc1Cl,83% (active)
9,CCCC(=O)NC(=S)Nc1nc(-c2ccc(OC)cc2)cs1,-11%
10,O=C(O)CSCc1c(F)cccc1Cl,-7%
11,Cc1cccc(/N=C/c2sc3ccccc3c2O)n1,-13%
12,CCOC(=O)c1sc(NC(=S)NC(=O)c2ccc(OC)cc2)nc1C,-2%
13,CCOc1ccc(C(=O)N/N=C/c2cc([N+](=O)[O-])cs2)cc1,0%
14,COc1cc(OC)cc(C(=O)O/N=C(\N)c2cccc(C)c2)c1,-14%
15,COc1ccccc1C(=O)NNC(=O)C(=O)Nc1ccc(C)cc1,77% (active)
16,Cc1cc(C)cc(NC(=O)N2CCCC2C(=O)Nc2ccc(-n3cnnn3)c(C)c2)c1 (configuration not stated),-28%
17,COCCNC(=O)C(c1ccc(C)o1)N(Cc1ccc(OC)cc1)C(=O)Cn1nnc2ccccc21 (configuration not stated),4% (active)
18,O=C(c1cccc2c1-c1ccccc1C2)N1CCCCC1,-17%
19,Cc1cc(C(=O)NCc2ccc(S(N)(=O)=O)cc2)ccc1[N+](=O)[O-],-15%
20,CCOC(=O)c1sc2nc(Cc3ccc(Cl)cc3)[nH]c(=S)c2c1C,52% (active)
21,CC(C)(C)NS(=O)(=O)c1ccc(NC(=O)c2cc(-c3ccccc3)nc3ccccc23)cc1,-11%
22,Cc1ccsc1/C=C1/SC(=O)N(CC(=O)N2CCCC2)C1=O,-4%

row,Structure (SMILES),"activity increase over dofetilide control, less the hit threshold"
1,CCCn1c(SCC(=O)N2CCN(C(C)=O)CC2)nc2sc3c(c2c1=O)CCC3,20% (active)
2,CC(NC(=O)C1CCN(S(=O)(=O)c2cccc3cccnc23)CC1)c1ccccc1 (configuration not stated),-15%
3,Oc1c(Br)cc(Br)cc1CNc1cccc2cccnc12,-19%
4,Nc1ccc2oc(-c3ccccc3Cl)cc(=O)c2c1O,-3%
5,Cc1cccc(C(=O)NC(=S)NNC(=O)COc2c(C)cccc2C)c1,-12%
6,C/C(=N/NC(=S)Nc1cccc(C)c1)c1cccc([N+](=O)[O-])c1,-1%
7,COCCCNC(=O)CC(NS(=O)(=O)c1ccc(F)cc1)c1ccc(OC)cc1 (configuration not stated),-1%
8,CCn1c(=S)[nH]c2sc3c(c2c1=O)CCCC3,27% (active)
9,CN1C(=O)/C(=N\OC(=O)c2cccc3ccccc23)c2ccccc21,15% (active)
10,CC(C)(C)NC(=O)C(=O)NNC(=O)COc1ccc(Br)cc1,33% (active)
11,Cc1ccccc1C(=O)NNC(=O)c1cccc([N+](=O)[O-])c1,-31%
12,COc1ccc(CCn2c(S)nc3ccccc3c2=O)cc1,6% (active)
13,CC1c2nc3ccccc3n2C(CC(=O)NCCCN2CCOCC2)C(=O)N1Cc1ccccc1 (configuration not stated),-8%
14,CCC(C)(C(=O)NC1CCCC1)N(Cc1ccco1)C(=O)c1ccccn1 (configuration not stated),-13%
15,O=C(c1ccco1)N(c1ccccn1)c1ccccn1,-13%
16,Cc1csc(NC(=O)C2C3C=CC(C3)C2C(=O)O)n1 (configuration not stated),-19%
17,Cc1ccc(NC(=O)c2noc3c2CCC3)cc1C,-11%
18,N#Cc1c(-c2ccc(Cl)cc2)cc(-c2cccs2)nc1SCC(=O)O,-22%
19,O=C(NCc1ccc(Cl)cc1)C1CCN(S(=O)(=O)c2cccc3nonc23)CC1,-5%
20,CCCCC1(O)CC(C(F)(F)F)=NN1C(=O)COc1ccccc1 (configuration not stated),4% (active)
21,Cc1ccc(CNC(=O)C2=CCN(S(=O)(=O)c3ccc(C)cc3)CC2)cc1,-24%
22,O=C(NCCc1nnc2ccc(NCc3ccc(Cl)cc3)nn12)c1ccccc1,-11%

row,Structure (SMILES),"activity increase over dofetilide control, less the hit threshold"
1,CCOC(=O)CC(=O)CSc1nc2c(C)c(C)ccc2cc1C,-7%
2,FC(F)(F)c1cnc2c(c1)[nH]c(=S)n2-c1ccc(Cl)cc1,21% (active)
3,COc1cccc(N2CCN(CC(=O)NC(=O)NCc3ccco3)CC2)c1,-9%
4,O=C(NC(=S)N1CCCc2ccccc21)c1ccc(Br)cc1,32% (active)
5,Cc1cccc(N/C(N)=N/c2nc(C)cc(=O)[nH]2)c1,-9%
6,CN(C)CCNc1ncnc2c1sc1nc(N3CCCC3)c3c(c12)CC(C)(C)OC3,-10%
7,Cc1ccc(C(=O)O)cc1-c1ccc(/C=C2\SC(=O)N(CC(=O)Nc3ccccc3)C2=O)o1,87% (active)
8,CCCc1nc(SCC(=O)Nc2cc(C)on2)c2ccccc2n1,-10%
9,CCCCC(=O)Nc1ccc(NCc2ccc(C)s2)cc1,14% (active)
10,CN(C)S(=O)(=O)c1cccc(C(=O)Nc2cccnc2)c1,-6%
11,CC(Oc1ccc(Cl)cc1)/C(N)=N/O (configuration not stated),-20%
12,CSc1nc(C)c(Cc2ccccc2)c(=O)[nH]1,-20%
13,CCN1CCCC(CO)(Cc2ccccc2)C1 (configuration not stated),-8%
14,CCOC(=O)N1CCN(C(=O)c2ccc(CN(c3ccc(C)c(C)c3)S(C)(=O)=O)cc2)CC1,8% (active)
15,COc1cccc(C2C3=C(N=c4s/c(=C\c5ccc(OCC(=O)O)cc5)c(=O)n42)c2ccccc2CC3)c1 (configuration not stated),-29%
16,CC(=O)C1=C(C)NC(=O)NC1/C=C/c1ccccc1 (configuration not stated),-1%
17,COC(=O)Oc1ccc(/C=C/C(=O)OC(C)C)cc1OC(=O)OC,2% (active)
18,Cc1cc(C(=O)NP(=O)(N2CCOCC2)N2CCOCC2)c(C)n1-c1ccc(Br)cc1,-13%
19,O=C(Nc1nc2c(F)cc(F)cc2s1)C1COc2ccccc2O1 (configuration not stated),-6%
